# Assay results from PubChem BioAssay (NCI).
# Values joined by “and” are separate entries in the source; they are usually repeats but may differ in a detail not shown here. Equal values may be shown once. The panel holds about 83,000 compounds, 20% with a hit somewhere; the sample as a whole holds those more often.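 Cell lines were cultured in 96-well plates, exposed to a single compound concentration, and assessed for percent growth 48 hours later.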 A number with no mark means an inactive call.
# System: SNB-19 CNS
# Assay: NCI-60 one-dose screen, 48 h (100 = growth as untreated, 0 = no growth, -100 = all killed)
# Conditions: 10 µM unless noted
# Experimental: Growth inhibition of the SNB-19 human tumor cell line is measured as a screen for anti-cancer activity. Cells are grown in 96 well plates and exposed to the test compound for 48 hours. Compounds are tested at a single concentration, which is 10^-5 M for most compounds. The reported endpoint is percent growth (GI% or GIPRCNT), where numbers from 0 - 100% represent growth inhibition, and numbers from -100% - 0 represent cell death. For example, a value of 40 represents 60% growth inhibition. A value of 0 means no net growth occurred over the course of the experiment. A value of -40 indicates 40% of cells at the beginning of the experiment died by the end of the experiment. A value of -100 means all cells are dead at the end of the experiment.
# NCI-60 Human Tumor Cell Lines Screen was performed using the standard one-dose NCI protocol, which is described in more detail at https://dtp.cancer.gov/discovery_development/nci-60/default.htm.
# Compounds with GIPRCNT values below 10 were considered active. Activity score was based on GIPRCNT using the following formula: […]
# Score is 0 for GIPRCNT values of 100 or above, 50 for GIPRCNT values of 0, and 100 for GIPRCNT values of -100.
row,Structure (SMILES),growth
1,O=C1C2=C(Nc3cc(Cl)ccc3N2)OC1c1c[nH]c2ccc(COc3ccccc3)cc12 (stereo not given),30.4%
2,CCN(CC)C(CC(=O)c1ccccc1)C(=O)c1ccccc1 (stereo not given),98.4%
3,c1ccc2c[n+](Cc3ccc4ccccc4n3)ccc2c1,71.2%
4,N#CC1c2ccccc2C=CN1C(=O)c1ccccc1 (stereo not given),103% and 109%
5,CC(=O)c1cccc(OC(=O)c2ccccc2)c1,97.2%
6,CC(=O)Oc1ccc(C2(c3ccc(OC(C)=O)cc3)C(=O)Nc3ccccc32)cc1,108% and 101%
7,CCN(CC)C(=S)SCCO,104%
8,OC(CC(c1ccccc1)c1cccc2ccccc12)(c1ccccc1)c1ccccc1 (stereo not given),95.5% and 94.7%
9,COCCNC(C)=O,104%
10,O=P(O)(O)OC1C(OP(=O)(O)O)C(OP(=O)(O)O)C(OP(=O)(O)O)C(OP(=O)(O)O)C1OP(=O)(O)O.[Cu+2] (stereo not given),106%
11,OCc1cccc(F)c1,92.2%
12,CSc1nc(N)c(N)c(N)n1,100%
13,C=CCN1C(=O)c2ccccc2C1=O,98.1%
14,CCOC(=N)c1ccc(C(=N)OCC)cc1,91.4%
15,CC(=O)Nc1ccc(OC(C)=O)cc1,35.2% and 111%
16,Nc1c(Cl)cc2c(c1Br)C(=O)c1ccccc1C2=O,88.8%
17,CCCCCc1cc[n+](CC(=O)c2ccccc2)cc1,93.4% and 107%
18,Cc1ccc([N+](=O)[O-])cc1Br,97.9%
19,CC(O)CCNC(c1ccccc1)C(O)c1ccccc1 (stereo not given),103%
20,COc1cc(C2c3cc4c(cc3C(OC(=O)C[n+]3ccccc3)C3COC(=O)C23)OCO4)cc(OC)c1OC (stereo not given),27.5%

row,Structure (SMILES),growth
1,N#Cc1c(N)nc2c(c(-c3ccc(Cl)cc3)nn2-c2ccccc2)c1C#N,99.6% [100 µM]
2,O=C(NC(CSSCC(NC(=O)OCc1ccccc1)C(=O)O)C(=O)O)OCc1ccccc1 (stereo not given),93.2% and 104%
3,S=c1nn[nH]n1C1CCCCC1,111%
4,OCCCc1ccccc1,99.3%
5,C/C=C(/C(=O)NC(N)=O)C(C)C,110%
6,O=C(O)c1cc(=O)[nH]c(=O)[nH]1,111% and 104%
7,CCOC(=O)NC(N)=O,103% and 100%
8,O=COCCCc1ccccc1,96.7%
9,COC(=O)c1nc(=S)[nH]c(C(=O)OC)c1C(=O)c1ccccc1,102%
10,O=C(O)c1cccc(Br)c1,108% and 105%
11,CS(=O)(=O)c1nsc(N)n1,98.5%
12,C/C=C/C(=O)OCCCCCCCCCCCC,85.2%
13,CC(=O)Oc1ccc(C(c2ccc(OC(C)=O)cc2)c2ccccn2)cc1,104% and 98.8%
14,Cc1c(Cl)c(C)c(Cc2c(C)c(Cl)c(C)c(Cl)c2O)c(O)c1Cl,10.6%
15,Nc1ccc(O)c(C(=O)O)c1,91.9% and 104% and 117%
16,CC(C)(C)OC(=O)NCCc1ccc(N)cc1,104%
17,CC(=O)Nc1cscc1NC(C)=O,92.6%
18,O=C(O)/C=C/C=C/c1ccccc1,97.1% and 100%
19,COc1ccc(/C=N/Nc2nc3ccccc3s2)cc1,99%
20,CC(NC(=O)CCl)c1ccccc1 (stereo not given),103%
